High-throughput results deposited in PubChem BioAssay by several laboratories.
This is a sample that favours compounds with a hit; in the whole collection about 2.8% have one here.
HIF activator – HIF pathway transcriptional activation | activation, % at 7.5 µM (by protocol) | U2OS HRE-luciferase reporter, luminescence; normalized: DMSO 0%, desferrioxamine 100% | AID 1910 | 0.32% of 300,000 active;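 active means mean activation of at least 10% of the iron chelator positive control signal, with at least half of replicates also reaching 10%; inconclusive means mean and replicate majority disagree about reaching 10%; inactive means mean and most replicates under 10%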
Platelet DG rel – platelet dense granule release activity. inhibition, %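 (compounds screened at 7.5 µM in platelet-rich plasma)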. AID 1663. human platelet-rich plasma, SFLLRN dense granule ATP release, luminescence. 0.22% of 300,000 active;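 active means mean replicate score, as percent of positive control, at or above 50; inconclusive means mean below 50 but at least one replicate at or above 50; inactive means mean and every replicate below 50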
PolyA inhibitor – inhibitors of polyadenylation in S. cerevisiae; 0.02% of 300,000 active; S. cerevisiae SKY197-pL101 polyadenylation reporter, beta-gal luminescence; efflux-impaired pdr1/pdr3 knockout yeast; score 100 = 6 SD above DMSO; activity score, % at 12 µM;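 active means lowest replicate activity score at least 50, where 100 means six control SD above control mean; inconclusive means lowest score under 50 but half or more replicates reach 50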;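 further: yeast exposed to compound for 9 h at 30 °C; higher score means more reporter readthrough which indicates perturbed polyadenylation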
p-CIP stab down – lowers stability of the mouse p/CIP coactivator protein; Q05BA5; F442A p/CIP-EGFP cells, EGFP fluorescence, 16 h; decrease of EGFP signal, % at 10 µM; 0.01% of 290,000 active; AID 1984;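 active means EGFP signal decrease of at least 30% at 10 µM or well 3 SD below plate mean, unless failing retest; inactive means the rest, including hits failing retest or dose response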
AHR act – activates the human aryl hydrocarbon receptor. 2.5% of 320,000 active. AHR-responsive luciferase reporter cells, luminescence. AID 2796. activation, % at 5 µM; in the data active means activation above about 47%;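 further: 0% = vehicle wells and 100% = reference agonist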
Target sequence (P35869 whole entry, looked up): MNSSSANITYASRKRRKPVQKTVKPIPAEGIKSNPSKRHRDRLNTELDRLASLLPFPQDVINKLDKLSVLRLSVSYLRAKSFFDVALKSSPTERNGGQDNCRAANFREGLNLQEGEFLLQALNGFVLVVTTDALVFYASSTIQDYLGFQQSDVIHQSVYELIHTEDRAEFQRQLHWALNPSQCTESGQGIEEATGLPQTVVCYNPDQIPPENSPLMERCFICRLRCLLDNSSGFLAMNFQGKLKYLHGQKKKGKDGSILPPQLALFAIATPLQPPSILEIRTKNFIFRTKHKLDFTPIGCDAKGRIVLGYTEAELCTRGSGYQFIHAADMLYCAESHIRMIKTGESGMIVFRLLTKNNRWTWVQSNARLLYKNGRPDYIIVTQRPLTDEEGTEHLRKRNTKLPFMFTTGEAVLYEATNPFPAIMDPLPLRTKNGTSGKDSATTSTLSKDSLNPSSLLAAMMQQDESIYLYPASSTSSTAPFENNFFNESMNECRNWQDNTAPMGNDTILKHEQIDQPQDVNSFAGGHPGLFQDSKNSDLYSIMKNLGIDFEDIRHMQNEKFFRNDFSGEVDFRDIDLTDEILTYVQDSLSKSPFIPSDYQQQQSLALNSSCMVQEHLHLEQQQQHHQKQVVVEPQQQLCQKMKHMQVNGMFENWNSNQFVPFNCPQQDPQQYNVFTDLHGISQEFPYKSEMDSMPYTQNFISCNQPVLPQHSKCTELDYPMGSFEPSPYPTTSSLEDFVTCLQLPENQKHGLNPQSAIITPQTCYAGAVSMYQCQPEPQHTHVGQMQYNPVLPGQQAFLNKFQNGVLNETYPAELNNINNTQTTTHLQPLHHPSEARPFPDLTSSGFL
Numbers without * were called inactive; ? = inconclusive; / = not tested or not shown.

SMILES | HIF activator | Platelet DG rel | PolyA inhibitor | p-CIP stab down | AHR act
COc1ccc(-c2nc(CN3CCC(C(=O)N4CCOCC4)CC3)c(C)o2)cc1C | 0.1 | -7.3 | 6.7 | -6.1 | 1.0
N#C/C(=C(/O)c1cccs1)c1nc2ccccc2[nH]1 | 1.2 | -3.1 | -7.2 | -10.3 | 54.1*
CCCn1c(NC(=O)c2cccc(S(=O)(=O)N3CCCC3)c2)nc2ccccc21 | 1.2 | -8.4 | 3.9 | -5.7 | 0.6
CC(=O)N1CCC(=NNC(=O)c2cc3ccccc3cc2O)CC1 | 45.4* | 6.9 | -7.6 | 0.4 | 3.1
S=C(Nc1ccc(Cl)cc1)Nc1ccc2cn[nH]c2c1 | 10.4* | 2.9 | 12.2 | 18.3 | 41.6
Cc1ccc2nc(SCC(=O)Nc3c(F)cccc3F)[nH]c2c1 | 1.1 | -2.2 | 2.3 | -15.4 | 25.9
CC1(C(=O)NCc2ccc(Cl)c(Cl)c2)Oc2cccnc2NC1=O (centres undefined) | 1.9 | 7.2 | 9.7 | -1.5 | 0.2
Cc1ccc(NC(=S)Nc2cccc3ccccc23)cc1 | -0.4 | -21.3 | 10.7 | 3.1 | 7.7
Oc1ccccc1-c1csc(-c2ccccc2)n1 | 1.7 | 2.4 | -35.3 | 11.2 | 69.1*
O=C(/C=C\c1cn(-c2ccccc2)nc1-c1ccccc1)Nc1nccs1 | -0.5 | 0.1 | -3.8 | -7.3 | 73.0*
CCn1nccc1C(=O)Nc1ccc(C(=O)OC(C)C)cc1 | 2.2 | 3.7 | 14.9 | -5.8 | 6.2
O=C(/C=C/c1c(Cl)nc2ccccn12)N1CCCCC1 | -0.1 | -0.9 | 3.1 | -1.4 | 59.0*
CC1S/C(=N/N=C2CCCCC2)NC1=O (centres undefined) | -0.1 | 3.0 | -3.6 | -9.4 | 14.8
CCn1c(Cc2ccccc2)nnc1SCC(=O)Nc1ccc2c(c1)OCO2 | -0.1 | -0.8 | 0.5 | -7.4 | 12.3
Cc1c(/C=N/NC(=O)c2cc(C(C)(C)C)[nH]n2)c2ccccc2n1C | 1.0 | 12.2 | 1.2 | 0.5 | 73.3*
CC(C)NC(=O)C(Cc1ccccc1)N1C(=O)c2ccccc2C1=O (centres undefined) | 0.0 | -4.9 | -4.7 | -18.8 | 55.0*
Cc1cccc(NC(=S)/N=C(\N)Nc2nc(C)c3ccccc3n2)c1 | 0.3 | -3.8 | -6.7 | -6.1 | 69.2*
COc1ccccc1NC(=O)c1oc2ccc(C)cc2c1C | 2.1 | 4.5 | -7.8 | -7.4 | 60.5*
COc1ccc(S(=O)(=O)Nc2c(C(=O)O)[nH]c3ccccc23)cc1OC | -22.0 | -4.5 | 3.8 | -7.4 | 54.6*
COCCOC(=O)C1=C(C)NC2=C(C(=O)CC(c3cccs3)C2)C1c1ccsc1 (centres undefined) | -0.6 | -25.4 | 3.8 | -4.8 | 50.3*
O=C(NC1CCCc2ccccc21)c1c(F)cccc1Cl (centres undefined) | -2.8 | 13.5 | -5.4 | -1.9 | 4.8
COc1ccc(-c2[nH]ncc2N=Nc2ccccc2)cc1 | 1.9 | -5.9 | -43.7 | -1.6 | 12.6
CCOc1cc(/C=C2\N=C(SC(C)C(N)=O)N(c3ccc(OC(F)F)cc3)C2=O)ccc1O (centres undefined) | -0.3 | -4.5 | 157.5* | 5.0 | -4.8
CN=c1scc(-c2cccs2)n1/N=C/c1ccc(O)c(O)c1O | 0.7 | 60.3* | 14.6 | -6.0 | 22.8
O=C(Cn1nc(Cc2ccncc2)c2ccccc2c1=O)Nc1cccnc1Cl | -0.5 | 1.0 | -1.6 | -3.1 | -2.2
SMILES | HIF activator | Platelet DG rel | PolyA inhibitor | p-CIP stab down | AHR act
O=C(NC1CCCCC1)C1Cc2ccccc2CN1S(=O)(=O)c1ccc(F)cc1 (centres undefined) | / | -1.9 | -15.6 | 1.9 | -1.9
Cc1ccc(NCC(=O)N/N=C/c2cc3ccccc3nc2Cl)cc1 | 2.0 | 0.3 | -2.6 | 0.6 | 60.2*
O=C(CN1C(=O)COc2ccccc21)c1cccc(Cl)c1 | -0.2 | 2.1 | 1.2 | -12.5 | 6.1
COc1ccc(CN2CCNC(=O)C2CC(=O)NCC2CCOCC2)cc1C (centres undefined) | -1.1 | 2.8 | 5.4 | 0.1 | /
Cc1cc(C)cc(OCC(=O)Nc2nc(-c3cccnc3)cs2)c1 | -0.2 | 16.8 | -11.6 | -5.5 | 66.5*
CCN(CC)CCn1c2ccccc2c2cnc(N)c(C#N)c21 | 24.9* | 7.3 | -6.3 | -13.4 | 5.8
Cc1nn(C)c(Sc2ccccc2N)c1[N+](=O)[O-] | 0.5 | 2.8 | -7.7 | 3.4 | 17.8
Cn1c(N)c(C(=O)Nc2ccc3ccccc3c2)sc1=S | 2.8 | -1.8 | -16.4 | -5.0 | 93.2*
CC1=NN(c2ccccc2)C(=O)/C1=C/c1c(O)n(-c2ccc(F)c(Cl)c2)[nH]c1=O | -0.2 | 16.6 | -9.9 | -4.5 | 49.4*
COc1ccc(NC(=O)N2CCc3ccccc3C2)cc1 | 2.2 | 3.7 | 3.7 | -12.8 | /
Cc1c(N(C)S(=O)(=O)c2cc(C(=O)N3CCCC3)ccc2Cl)c(=O)n(-c2ccccc2)n1C | -0.4 | 5.0 | 10.6 | -11.0 | -1.7
O=C(Nc1nc2ccccc2n1CCN1CCCC1)c1ccc(Cl)cc1 | / | / | / | 1.3 | 53.5*
O=C1/C(=C\c2ccc3c(c2)OCO3)CCC/C1=C/c1ccc2c(c1)OCO2 | -0.1 | 14.0 | -18.7 | -10.8 | 48.5*
CC1(C)CC(=O)C=C(Nc2ccc(Cl)cc2)C1 | -0.2 | -1.5 | -6.6 | -4.5 | 2.5
CN(C)c1ccc(-c2nnc(-c3ccccc3F)o2)cc1 | -0.2 | -0.1 | -5.8 | -12.4 | 63.0*
O=C(CN1C(=O)COc2ccc(Cl)cc21)Nc1ccc2c(c1)OCCO2 | 82.0* | 9.1 | 12.5 | -8.1 | 4.0
Cc1ccc(SCC(=O)c2c(C)[nH]c3ccccc23)cc1 | 1.7 | 12.8 | -8.6 | 5.5 | 43.4
c1cncc(C2Nc3ccccc3-c3nc4ccccc4n32)c1 (centres undefined) | 1.6 | 3.2 | -11.3 | -4.0 | 43.1
CC(NC(=O)c1ccc(Br)cc1)c1ccccc1 (centres undefined) | -0.3 | -10.2 | 70.1* | 8.1 | 1.2
Cc1cc2nc(-c3ccc[nH]c3=O)[nH]c2cc1C | -0.9 | 51.7* | 6.0 | -0.9 | 1.1
COc1ccccc1CNC(=O)CSc1ccc(-c2cccc([N+](=O)[O-])c2)nn1 | -0.2 | -1.4 | 15.6 | 8.1 | -0.5
CCCCNc1c(-c2ccc(SC(C)CC)cc2)nc2cnccn12 (centres undefined) | / | / | / | / | 48.2*
Cc1ccc2nc(SCC(=O)Nc3ccc(F)cc3F)[nH]c2c1 | 0.3 | 1.3 | -1.3 | -3.4 | 71.2*
CCCC(=O)Nc1cc(-c2nc3ncccc3o2)ccc1C | -0.2 | -1.5 | 6.0 | -3.0 | 16.5
CCn1c(C)nc2cc(C(=O)NNC(=O)c3ccc(C)cc3)ccc21 | / | / | / | / | 5.4
SMILES | HIF activator | Platelet DG rel | PolyA inhibitor | p-CIP stab down | AHR act
O=C1c2ccccc2C(=O)C1c1nccc2ccccc12 | -1.1 | 9.4 | -15.3 | 0.8 | 51.2*
CN(C)c1ccc(/C=C/c2nc3ccccc3s2)cc1 | -1.3 | 64.3* | -4.3 | -20.0 | -5.6
Cc1cc(C(=O)NC2CCCc3c2cnn3-c2cccc(C)c2C)n(C)n1 (centres undefined) | 0.1 | 0.9 | 6.6 | -12.2 | -23.1
COc1ccc(OCc2nc(N)nc(Nc3ccc(C)cc3)n2)cc1 | 3.3 | 2.4 | -14.7 | 3.1 | 64.8*
COc1ccc(OC)c(Nc2ncnc3sc(-c4ccccc4)cc23)c1 | 0.4 | -5.5 | 0.4 | -7.9 | 69.4*
O=C(c1ccccc1)N1CCN(C(=O)c2ccccc2)CC1 | 0.0 | -2.8 | 4.8 | -9.4 | 0.1
